Results: PubChem BioAssay (NCATS)
Results filed as inconclusive are left out. The source made the active and inactive calls. The call rests on the fitted dose curve; in most records, active means well fitted curve in the direction sought with a large enough effect; inconclusive means small, poorly fitted or top-dose-only effect, or another doubt; inactive means no such curve, though single readings can be large; an effect the other way counts as inactive or inconclusive.

Experiments:
[1] = Tertiary RLuc qRT-PCR qHTS assay for Zika virus inhibitors (AID 1347169); details: infected Vero cells, reporter luminescence, 48-72 h; series mostly up to 45.9 µM; further: top concentration of the series differs between compounds; on the % scale 0 is the no-effect control and ±100 the full control effect; nearly all actives have a fitted effect of over 55% in size
In short: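 Luminescence read-out: live-cell Renilla luciferase substrate applied to infected Vero cells, signal measured after 1-1.5 hrs. Cells had received compound before ZIKV-RLuc (Cambodian strain, MOI 1-2) infection and were incubated 48-72 hrs at 37 degrees C.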

[2] = OV-KATE Cancer Cell Toxicity qHTS against the NCATS CANVASS Library (AID 1347345); details: OV-KATE cells viability, CellTiter-Glo luminescence, 72 h; series mostly up to 12.8 µM; further: on the % scale 0 is the no-effect control and ±100 the full control effect
In short: (§1)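 1000 cells/well; 4 h settle; 11-pnt titration; 72 h, 37 degrees C, 5% CO2; CellTiter-Glo, 15min RT; luminescence read.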

[3] = HPAF-II Cancer Cell Toxicity qHTS against the NCATS CANVASS Library (AID 1347346); details: HPAF-II viability, CellTiter-Glo ATP luminescence, 72 h; series mostly up to 12.8 µM; further: on the % scale 0 is the no-effect control and ±100 the full control effect; nearly all actives have a fitted effect of over 55% in size
In short: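 1000 HPAF-II cells/well; 4 h pre-incubation; 11-pnt compound titration; 72 h, 37 degrees C/5% CO2; CellTiter-Glo, 15 min RT; luminescence read.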

[4] = UWB1.289 Cancer Cell Toxicity qHTS against the NCATS CANVASS Library (AID 1347347); details: UWB1.289 viability, CellTiter-Glo luminescence, 72 h; series mostly up to 12.8 µM; further: on the % scale 0 is the no-effect control and ±100 the full control effect; nearly all actives have a fitted effect of over 60% in size
In short: as §1

[5] = OV-SAHO Cancer Cell Toxicity qHTS against the NCATS CANVASS Library (AID 1347348); details: OV-SAHO viability, CellTiter-Glo luminescence, 72 h; series mostly up to 12.8 µM; further: on the % scale 0 is the no-effect control and ±100 the full control effect; nearly all actives have a fitted effect of over 55% in size
In short: as §1

[6] = Panc-1005 Cancer Cell Toxicity qHTS against the NCATS CANVASS Library (AID 1347349); details: Panc-1005 viability, CellTiter-Glo luminescence, 72 h; series mostly up to 12.8 µM; further: on the % scale 0 is the no-effect control and ±100 the full control effect; nearly all actives have a fitted effect of over 60% in size
In short: as §1

[7] = SW1088 Cancer Cell Toxicity qHTS against the NCATS CANVASS Library (AID 1347350); details: SW1088 viability, CellTiter-Glo luminescence, 72 h; series mostly up to 12.8 µM; further: on the % scale 0 is the no-effect control and ±100 the full control effect; nearly all actives have a fitted effect of over 75% in size
In short: as §1

[8] = U-118MG Cancer Cell Toxicity qHTS against the NCATS CANVASS Library (AID 1347351); details: U-118MG viability, CellTiter-Glo luminescence, 72 h; series mostly up to 12.8 µM; further: on the % scale 0 is the no-effect control and ±100 the full control effect
In short: as §1

[9] = COV-362 Cancer Cell Toxicity qHTS against the NCATS CANVASS Library (AID 1347352); details: COV-362 viability, CellTiter-Glo luminescence, 72 h; series mostly up to 12.8 µM; further: on the % scale 0 is the no-effect control and ±100 the full control effect
In short: (§2)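 1000 cells/well, 4 h pre-incubation 37 °C/5% CO2; 11-pnt titration; 72 h; CellTiter-Glo 15 min RT, luminescence.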

[10] = A2780 Cisplatin Sensitive Ovarian Cancer Cell Toxicity qHTS against the NCATS CANVASS Library (AID 1347353); details: A2780 ovarian cancer viability, ATPLite luminescence, 72 h; at 15.4 µM (top of the series); further: nearly all actives have a fitted effect of over 60% in size
In short: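 750 cells/well, 4 h settle; 11-pt cpd titration; 72 h, 37 °C, 5% CO2; ATPLite 10 min RT; luminescence read.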

[11] = UWB1.289-WTBRCA1 Cancer Cell Toxicity qHTS against the NCATS CANVASS Library (AID 1347354); details: UWB1.289-WTBRCA1 viability, CellTiter-Glo luminescence, 72 h; series mostly up to 12.8 µM; further: on the % scale 0 is the no-effect control and ±100 the full control effect
In short: as §2

[12] = HEK-293 Cancer Cell Toxicity qHTS against the NCATS CANVASS Library (AID 1347355); details: HEK-293 viability, CellTiter-Glo luminescence, 72 h; at 15.4 µM (top of the series); further: nearly all actives have a fitted effect of over 65% in size
In short: as §2

[13] = HPAF-II 24hr Apoptosis Induction qHTS against the NCATS CANVASS Library (AID 1347356); details: HPAF-II caspase-3/7 Caspase-Glo luminescence; series mostly up to 15.4 µM; further: 0% is about no effect
In short: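 500 HPAF-II cells/well; compounds in 11-pnt qHTS; 24 h, 37 C/5% CO2; Caspase-Glo 3/7 added, 15 min RT dark; luminescence read. Doxorubicin control.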

[14] = HEK293 18hr Apoptosis Induction qHTS against the NCATS CANVASS Library (AID 1347357); details: HEK293 caspase-3/7 Caspase-Glo luminescence; series mostly up to 15.4 µM; further: 0% is about no effect
In short: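 Caspase-3/7 luminescence (DEVD substrate, Caspase-Glo) after 18 h compound exposure of HEK293 cells, 500 cells/well; 11-point series; doxorubicin titration as control.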

[15] = HPAF-II 12hr Apoptosis Induction qHTS against the NCATS CANVASS Library (AID 1347358); details: HPAF-II caspase-3/7 Caspase-Glo luminescence; series mostly up to 15.4 µM; further: 0% is about no effect
In short: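 Caspase-Glo 3/7 luminescence (DEVD substrate) reports caspase activity in HPAF-II cells after 12 h compound treatment at 37 degrees C. Compounds were tested in an 11-point series. Doxorubicin served as control.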

[16] = HEK293 24hr Apoptosis Induction qHTS against the NCATS CANVASS Library (AID 1347359); details: HEK293 caspase-3/7 activation, Caspase-Glo luminescence; series mostly up to 15.4 µM; further: 0% is about no effect
In short: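 Caspase-3/7 activation measured as luminescence from the DEVD-based Caspase-Glo reagent, 15 min at room temperature, following 24-hour compound treatment of HEK293 cells.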

[17] = HPAF-II 18hr Apoptosis Induction qHTS against the NCATS CANVASS Library (AID 1347360); details: HPAF-II caspase-3/7 luminescence; series mostly up to 15.4 µM; further: 0% is about no effect
In short: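 Caspase-Glo 3/7 luminescence (DEVD substrate) after 15 min RT; HPAF-II, 500 cells/well, 18 h compound exposure at 37 degrees C, qHTS series; doxorubicin control 0.1nM - 4uM.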

[18] = HEK293 12hr Apoptosis Induction qHTS against the NCATS CANVASS Library (AID 1347361); details: HEK293 caspase-3/7 Caspase-Glo luminescence; series mostly up to 15.4 µM; further: 0% is about no effect
In short: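 500 HEK293 cells/well; cpds pin-transferred, 11-pt conc series; 12 h, 37 degrees C/5% CO2; Caspase-Glo 3/7 added, 15 min RT dark; luminescence.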

[19] = test system: NAD(P)H diaphorase (Clostridium kluyveri); test: Diaphorse counterscreen qHTS: Assay Interference Panel against the NCATS CANVASS Library (AID 1347362); details: Diaphorase enzyme, resazurin to resorufin fluorescence; series mostly up to 19.2 µM; further: 0% is about no effect
In short: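 Counterscreen for coupling-enzyme interference: resorufin fluorescence from resazurin/NADH turnover, read after 5 min at room temperature. Compounds were tested over an 11-point series after 15 min dark preincubation with diaphorase in PBS-Tween.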

[20] = HepG2 cells viability qHTS for Zika virus inhibitors (AID 1347168); details: Zika counter-screen; series mostly up to 45.9 µM; further: on the % scale 0 is the no-effect control and ±100 the full control effect
In short: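 Luminescent ATP readout (CellTiter Glo) after 30 min at 37 degrees C gives viability; cells in DMEM + 4% FBS were treated 24 to 48 hours with compound, following overnight attachment.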

Measured: activity change, negative = inhibition

COc1ccccc1Oc1c(NS(=O)(=O)c2ccc(C(C)(C)C)cc2)nc(-c2ncccn2)nc1OCCO
inactive: [1] 14.1% [at 1.74 µM]

C[C@@H]1O[C@@H](OC[C@H]2O[C@@H](Oc3c(-c4ccc(O)c(O)c4)oc4cc(O)cc(O)c4c3=O)[C@H](O)[C@@H](O)[C@@H]2O)[C@H](O)[C@H](O)[C@H]1O
not listed: [1] | [20]
inactive: all other assays above

O=C(O)Cn1c(C(=O)Nc2nc(-c3ccccc3Cl)cs2)cc2ccccc21
inactive: [20] | [1]

O=C(O)[C@@H]1[C@H]2C[C@H]3c4[nH]c5ccccc5c4CCN3C[C@@H]2CC[C@@H]1O
inactive: [20] | [1]

CN1C[C@@H]2C[C@H]1CN2c1cc2c(cc1F)c(=O)c(C(=O)O)cn2C1CC1
inactive: [20] | [1]
